According to PubChem BioAssay (EPA / NIEHS):
Results filed as inconclusive are left out. Calls of active or inactive are those of the source. How the source made its calls, unless noted: active means hit-call score of the fitted dose curve at least 0.9, where 1 is the maximum; inconclusive means response in the unintended direction; inactive means score below 0.9.

Columns and labels:
[1] = TOX21_p53_BLA_p2_viability: Viability Assessment in the Tox21 HCT-116 p53 Agonism Beta-lactamase Assay, Phase 2 (AID 2283591);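 further: actives lower the ATP signal meaning cytotoxicity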
Method in brief: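 Cytotoxicity readout: CellTiter-Glo ATP luminescence, 30 min at room temperature, after the beta-lactamase read. Cells were HCT116 exposed 16 h at 37C to compounds pin-transferred at 217-fold dilution from DMSO stocks.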

[2] = molecular target: Cellular tumor antigen p53 (Homo sapiens) (UniProt P04637); test: TOX21_p53_BLA_p2_ratio: Tox21 HCT-116 p53 Agonism Beta-lactamase Assay, Ratio, Phase 2 (AID 2283592)
Method in brief: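 Readout: blue/green (460/530 nm) FRET emission ratio after 2 h CCF4-AM loading at room temperature, excitation 405 nm. HCT116 p53 bla cells, 16 h compound exposure at 37C, 5% CO2; agonist direction fitted against DMSO baseline.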

[3] = TOX21_p53_BLA_p4_viability: Viability Assessment in the Tox21 HCT-116 p53 Agonism Beta-lactamase Assay, Phase 4 (AID 2283597);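 further: hits lower the luminescence signal meaning cytotoxicity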
Method in brief: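 ATP content by CellTiter-Glo luminescence, 30 min RT, read after the beta-lactamase ratio step. Cells: HCT116, 4000/well, compound added after 5 h, exposure 16 h at 37C. Signal loss = reduced viability.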

[4] = molecular target: Cellular tumor antigen p53 (Homo sapiens) (UniProt P04637); test: TOX21_p53_BLA_p3_ratio: Tox21 HCT-116 p53 Agonism Beta-lactamase Assay, Ratio, Phase 3 (AID 2283596)
Method in brief: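 Cells were seeded at 4000/well, rested 5 h at 37C, then dosed with DMSO compound solutions (217-fold dilution) for 16 h. CCF4-AM substrate was loaded for 2 h at room temperature, and the 460/530 nm emission ratio was fitted for gain of signal versus DMSO.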

[5] = TOX21_p53_BLA_p5_viability: Viability Assessment in the Tox21 HCT-116 p53 Agonism Beta-lactamase Assay, Phase 5 (AID 2283600)
Method in brief: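 ATP luminescence (CellTiter-Glo, 30 min, RT) served as the viability read-out, with loss of signal indicating cytotoxicity. Compounds in DMSO were pinned at a 217-fold dilution onto 4000 cells/well and incubated 16 h, 37C.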

[6] = molecular target: Cellular tumor antigen p53 (Homo sapiens) (UniProt P04637); test: TOX21_p53_BLA_p4_ratio: Tox21 HCT-116 p53 Agonism Beta-lactamase Assay, Ratio, Phase 4 (AID 2283601)
Method in brief: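 Signal is the blue/green (460nm/530nm) ratio of cleaved versus uncleaved CCF4-AM substrate, read after 2 h substrate loading. Cells were HCT116 carrying the p53-responsive beta-lactamase reporter, dosed 16 h at 37C, 5% CO2; CellTiter-Glo measured in parallel.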

[7] = molecular target: Cellular tumor antigen p53 (Homo sapiens) (UniProt P04637); test: TOX21_p53_BLA_p5_ratio: Tox21 HCT-116 p53 Agonism Beta-lactamase Assay, Ratio, Phase 5 (AID 2283599)
Method in brief: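 Beta-lactamase reporter ratio (blue 460 nm over green 530 nm, 405 nm excitation) after 2 h CCF4-AM loading, in HCT-116 cells exposed 16 h at 37 C to compounds pinned at 217-fold dilution. Increases relative to DMSO baseline scored.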

[8] = tested on: Brachyury (BRA) Protein Expression, Deisenroth Lab, TBXT (gene 6862); test: CCTE_Deisenroth_DEVTOX-GLR_legacy_Bra: (Legacy) CCTE's DevTox GLR-Endo Assay Evaluation of Brachyury (BRA) Protein Expression, Deisenroth Lab (AID 2284329; active means hit-call score of the fitted dose curve at least 0.9, where 1 is the maximum; inactive means score below 0.9)
Method in brief: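 Percent Bra-positive cells, scored by high-content imaging against a threshold of 5x BMAD over the undifferentiated control median, with the 0.2% DMSO median subtracted. RUES2-GLR cultures were dosed twice at 24 h intervals across a 48 h differentiation, at 1 nM–200 uM in ten steps, with n=4 replicates.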

[9] = CCTE_Deisenroth_DEVTOX-GLR_legacy_CellCount: (Legacy) Viability Assessment in CCTE's DevTox GLR-Endo Assay, Deisenroth Lab (AID 2284331; active means hit-call score of the fitted dose curve at least 0.9, where 1 is the maximum; inactive means score below 0.9); details: actives raise or lower the signal
Method in brief: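 Seed RUES2-GLR 24 h; differentiate 48 h, dosing at 0 and 24 h; fix, stain nuclei; image 5 fields/well; count nuclei. Conc. 1 nM - 200 uM, single technical replicate, n=4 experiments; bidirectional fit vs 0.2% DMSO.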

[10] = tested on: SRY-box transcription factor 17 (SOX17) Protein Expression, Deisenroth Lab, SOX17 (gene 64321); test: CCTE_Deisenroth_DEVTOX-GLR_legacy_Sox17: (Legacy) CCTE's DevTox GLR-Endo Assay Evaluation of SRY-box transcription factor 17 (SOX17) Protein Expression, Deisenroth Lab (AID 2284341; active means hit-call score of the fitted dose curve at least 0.9, where 1 is the maximum; inactive means score below 0.9); details: actives raise or lower the signal
Method in brief: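 Using the RUES2-GLR line, compounds are tested as 10-point series during 48-h defined-media differentiation. Sox17 reporter fluorescence per cell determines positivity; endpoint is percentage positive, analysed bidirectionally versus DMSO baseline.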

[11] = tested on: SRY-box transcription factor 2 (SOX2) Protein Expression, Deisenroth Lab, SOX2 (gene 6657); test: CCTE_Deisenroth_DEVTOX-GLR_legacy_Sox2: (Legacy) CCTE's DevTox GLR-Endo Assay Evaluation of SRY-box transcription factor 2 (SOX2) Protein Expression, Deisenroth Lab (AID 2284346; active means hit-call score of the fitted dose curve at least 0.9, where 1 is the maximum; inactive means score below 0.9)
Method in brief: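 Percent Sox2-positive cells was scored by high-content imaging of 5 fields per well. Positivity cutoff was 5x BMAD over the directed endoderm control, and the DMSO median was subtracted. Cells were RUES2-GLR, dosed twice at 24-h intervals over 48 h of differentiation (1 nM-200 uM).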

[12] = tested on: SRY-box transcription factor 17 (SOX17) Protein Expression, Deisenroth Lab, SOX17 (gene 64321); test: CCTE_Deisenroth_DEVTOX-GLR_Endo_SOX17: CCTE's DevTox GLR-Endo Assay Evaluation of SRY-box transcription factor 17 (SOX17) Protein Expression, Deisenroth Lab (AID 2284413; active means hit-call score of the fitted dose curve at least 0.9, where 1 is the maximum; inactive means score below 0.9)
Method in brief: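 RUES2-GLR human pluripotent cells were seeded 24 h, then differentiated toward endoderm for 48 h with two chemical exposures 24 h apart (10-point series, 1 nM - 200 uM). Nuclei-stained fixed cells were imaged; endpoint is percent change in SOX17+ cells versus 0.2% DMSO.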

[13] = CCTE_Deisenroth_DEVTOX-GLR_Endo_CellCount: Viability Assessment in CCTE's DevTox GLR-Endo Assay, Deisenroth Lab (AID 2284420; active means hit-call score of the fitted dose curve at least 0.9, where 1 is the maximum; inactive means score below 0.9)
Method in brief: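 Nuclei counted by fluorescence microscopy as a surrogate for cell number, expressed as percent change relative to 0.2% DMSO control. Human RUES2-GLR cells, 48 h differentiation, dosed twice; 1 nM - 200 uM series.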

[14] = tested on: SRY-box transcription factor 17 (SOX17) Protein Expression, Deisenroth Lab, SOX17 (gene 64321); test: CCTE_Deisenroth_DEVTOX-GLR_Pluri_SOX17: CCTE's DevTox GLR-Pluri Assay Evaluation of SRY-box transcription factor 17 (SOX17) Protein Expression, Deisenroth Lab (AID 2284427)
Method in brief: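 Readout: percent SOX17+ cells (SOX17+ count/cell count) by high-content imaging of an inducible fluorescent reporter, corrected for 0.2% DMSO solvent control. RUES2-GLR cells, 48 h differentiation, dosed twice at 24 h intervals, 1 nM - 200 uM.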

[15] = tested on: Brachyury (BRA) Protein Expression, Deisenroth Lab, TBXT (gene 6862); test: CCTE_Deisenroth_DEVTOX-GLR_Pluri_BRA: CCTE's DevTox GLR-Pluri Assay Evaluation of Brachyury (BRA) Protein Expression, Deisenroth Lab (AID 2284429)
Method in brief: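 Percent BRA+ cells (BRA+ count over total cells) by high-content imaging of fixed RUES2-GLR cultures, corrected by 0.2% DMSO control. Cells received two doses over 48-hour differentiation, 1 nM–200 uM, n=4 experiments.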

[16] = CCTE_Deisenroth_DEVTOX-GLR_Pluri_CellCount: Viability Assessment in CCTE's DevTox GLR-Pluri Assay Evaluation of Total Cell Counts, Deisenroth Lab (AID 2284430; active means hit-call score of the fitted dose curve at least 0.9, where 1 is the maximum; inactive means score below 0.9)
Method in brief: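 Cytotoxicity readout: fluorescent nuclei counts by high-content imaging, expressed as percent change relative to 0.2% DMSO. Human RUES2-GLR pluripotent line differentiated 48 h, dosed twice at 24-h intervals across 1 nM - 200 uM (10 points).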

THRB (gene 7068) [17] = molecular target: THRB (gene 7068) (UniProt P10828); test: TOX21_TRB_BLA_Antagonist_Followup_ratio: Tox21 Thyroid Hormone Receptor beta Antagonism Beta-lactamase (BLA) Follow-Up Assay, Ratio (AID 2283958)
Method in brief: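 Cells were plated and allowed to attach for 5 h, then dosed with compounds in DMSO at 11 concentrations for 18 h at 37C. Beta-lactamase reporter activity was measured via CCF4-AM FRET as the 460:530 nm ratio.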

[18] = TOX21_TRB_BLA_Antagonist_Followup_viability: Viability Assessment in the Tox21 Thyroid Hormone Receptor beta Antagonism Beta-lactamase (BLA) Follow-Up Assay (AID 2283961)
Method in brief: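 Viability read as CellTiter-Glo ATP luminescence (loss of signal = cytotoxicity) in the same plates as the TRβ-bla readout. TRβ-LBD/GAL4 UAS-bla HEK293T cells were exposed to compounds, 11 concentrations in triplicate, for 18 h at 37C/5% CO2.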

THRB (gene 7068) [19] = molecular target: THRB (gene 7068) (UniProt P10828); test: TOX21_TRB_COA_Antagonist_Followup_ratio: Tox21 Thyroid Hormone Receptor beta Antagonism through Coactivator Recruitment Follow-Up Assay, Ratio (AID 2283967)
Method in brief: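 Coactivator recruitment to the GST-tagged TRb ligand-binding domain (5.0 nM) was read as the 520/495 nm TR-FRET ratio, using 200 nM fluorescein SRC-2 peptide and 2 nM terbium anti-GST. Scaled between DMSO and T3 wells; loss of signal fitted.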

[20] = CCTE_Harrill_HTTr_Viability_MCF7: CCTE's 6-hour Cell Viability Assessment for the High-Throughput Transcriptomics (HTTr) Platform, in MCF-7 cells cultured in DMEM + 10% fetal bovine serum, Harrill Lab (AID 2284010; active means hit-call score of the fitted dose curve at least 0.9, where 1 is the maximum; inactive means score below 0.9)
Method in brief: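 Read-out is propidium iodide gain of signal by high-content imaging, reflecting membrane integrity loss. Measurements are taken 6 h after dosing, eight concentrations per chemical, with DMSO serving as baseline for bidirectional curve fitting.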

[21] = CCTE_Harrill_HTTr_Apoptosis_MCF7: CCTE's 6-hour Apoptosis Assessment for the High-Throughput Transcriptomics (HTTr) Platform, in MCF-7 cells cultured in DMEM + 10% fetal bovine serum, Harrill Lab (AID 2284011; active means hit-call score of the fitted dose curve at least 0.9, where 1 is the maximum; inactive means score below 0.9)
Method in brief: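 Read-out: CellEvent Caspase 3/7 Green signal by high content imaging, gain-of-signal indicating apoptosis. MCF-7 cells, DMEM + 10% FBS, eight-point dilution series, 6 h exposure. Curves fitted bidirectionally relative to DMSO negative control.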

[22] = CCTE_Harrill_HTTr_CellCount_MCF7: CCTE's Cell Proliferation Assessment for the High-Throughput Transcriptomics (HTTr) Platform, Harrill Lab (AID 2284012);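 further: cells exposed to compound for six hours; intended direction is loss of nuclei count meaning fewer cells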
Method in brief: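 Cell count served as viability reporter: loss of Hoechst-stained nuclei, counted by high content imaging, marks decreased growth or survival. Exposure was 6 h in MCF-7 cells across eight concentrations, with DMSO as baseline.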

Sequence of Cellular tumor antigen p53 (Homo sapiens) (P04637 whole entry, looked up): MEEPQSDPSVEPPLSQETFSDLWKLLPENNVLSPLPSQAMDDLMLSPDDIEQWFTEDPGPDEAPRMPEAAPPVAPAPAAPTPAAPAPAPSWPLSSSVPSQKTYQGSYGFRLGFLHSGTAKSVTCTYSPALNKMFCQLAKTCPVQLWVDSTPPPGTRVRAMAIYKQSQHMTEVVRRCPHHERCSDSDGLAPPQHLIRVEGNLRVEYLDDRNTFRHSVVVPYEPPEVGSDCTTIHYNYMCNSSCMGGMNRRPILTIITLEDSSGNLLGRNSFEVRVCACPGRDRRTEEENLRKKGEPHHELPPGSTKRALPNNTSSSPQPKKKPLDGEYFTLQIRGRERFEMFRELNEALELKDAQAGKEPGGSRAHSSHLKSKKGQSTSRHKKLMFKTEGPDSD
Sequence of THRB (gene 7068) (P10828 whole entry, looked up, the tested form may be a part): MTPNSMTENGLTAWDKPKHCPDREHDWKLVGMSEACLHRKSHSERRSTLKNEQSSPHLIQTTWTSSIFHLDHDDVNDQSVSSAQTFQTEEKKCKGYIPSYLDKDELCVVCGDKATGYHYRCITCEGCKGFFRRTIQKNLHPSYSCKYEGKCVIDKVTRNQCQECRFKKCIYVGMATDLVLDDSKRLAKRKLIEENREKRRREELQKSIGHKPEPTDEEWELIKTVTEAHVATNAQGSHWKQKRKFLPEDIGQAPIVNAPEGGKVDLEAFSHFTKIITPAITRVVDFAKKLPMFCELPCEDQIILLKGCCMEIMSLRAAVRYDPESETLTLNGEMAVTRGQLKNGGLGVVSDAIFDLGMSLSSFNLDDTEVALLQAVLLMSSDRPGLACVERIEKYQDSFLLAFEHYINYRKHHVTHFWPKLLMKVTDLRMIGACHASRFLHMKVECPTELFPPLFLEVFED

## CCCCOCCOC(=O)COc1cc(Cl)c(Cl)cc1Cl
[1]
  outcome: inactive
[2]
  outcome: inactive
[3]
  outcome: inactive

## NS(=O)(=O)c1ccccc1OC(F)(F)F
[1]
  outcome: inactive
[2]
  outcome: inactive
[4]
  outcome: inactive
[5]
  outcome: inactive
[6]
  outcome: inactive

## CN(CC1(C)CCCO1)S(=O)(=O)c1ccc(Cl)c(S(N)(=O)=O)c1 (configuration not stated)
[1]
  outcome: inactive
[2]
  outcome: inactive
[4]
  outcome: inactive
[5]
  outcome: inactive
[6]
  outcome: inactive

## CCN(Cc1ccncc1)C(=O)C(CO)c1ccccc1 (configuration not stated)
[1]
  outcome: inactive
[2]
  outcome: inactive
[4]
  outcome: inactive
[5]
  outcome: inactive

## CC(C)CCCC(C)CCCC(C)CCCCC(C)CCCC(C)CCCC(C)C (configuration not stated)
[1]
  outcome: inactive
[2]
  outcome: inactive
[4]
  outcome: inactive
[5]
  outcome: inactive
[6]
  outcome: inactive

## Nc1cccc2c1CN(C1CCC(=O)NC1=O)C2=O (configuration not stated)
[1]
  outcome: inactive
[2]
  outcome: inactive
[4]
  outcome: inactive
[7]
  outcome: inactive
[6]
  outcome: inactive
[8]
  outcome: inactive
[9]
  AC50: 132 nM (active)
[10]
  AC50: 328 nM (active)
[11]
  outcome: inactive
[12]
  AC50: 293 nM (active)
[13]
  AC50: 132 nM (active)
[14]
  outcome: inactive
[15]
  outcome: inactive
[16]
  outcome: inactive

## Cc1nc(-c2ccc(OCC(C)C)c(C#N)c2)sc1C(=O)O
[1]
  outcome: inactive
[2]
  outcome: inactive
[4]
  outcome: inactive
THRB (gene 7068) [17]
  outcome: inactive
[18]
  outcome: inactive
THRB (gene 7068) [19]
  outcome: inactive
[20]
  outcome: inactive
[21]
  outcome: inactive
[22]
  outcome: inactive

## CCCCOC(=O)c1ccccc1C(=O)OCC(CC)CCCC (configuration not stated)
[1]
  outcome: inactive
[2]
  outcome: inactive
[3]
  outcome: inactive

## Oc1ccc(O)c2c(O)cccc12
[1]
  outcome: inactive
[2]
  outcome: inactive
[4]
  outcome: inactive
[5]
  outcome: inactive
[6]
  outcome: inactive

## O=S(=O)(O)CCN1CCN(CCO)CC1
[1]
  outcome: inactive
[2]
  outcome: inactive
[4]
  outcome: inactive
[5]
  outcome: inactive
[6]
  outcome: inactive

## Cc1ccc(S(=O)(=O)NC2CCCCC2)cc1
[1]
  outcome: inactive
[2]
  outcome: inactive
[4]
  outcome: inactive
[5]
  outcome: inactive

## COc1ccc(C)cc1
[1]
  outcome: inactive
[2]
  outcome: inactive
[4]
  outcome: inactive
[5]
  outcome: inactive
[6]
  outcome: inactive

## O=C(Cn1ccnc1[N+](=O)[O-])NCc1ccccc1
[1]
  outcome: inactive
[2]
  outcome: inactive
[4]
  outcome: inactive
[5]
  outcome: inactive
[6]
  outcome: inactive

## O=[N+]([O-])c1cccc(S(=O)(=O)NCCNS(=O)(=O)c2cccc([N+](=O)[O-])c2)c1
[1]
  outcome: inactive
[2]
  outcome: inactive
[4]
  outcome: inactive
[5]
  outcome: inactive
[6]
  outcome: inactive

## O=C(O)c1ccc[n+]([O-])c1
[1]
  outcome: inactive
[2]
  outcome: inactive
[4]
  outcome: inactive
[5]
  outcome: inactive
[6]
  outcome: inactive
